Reference: PubChem BioAssay AID1159580 (chemical genetic matrix, 2015)
Values joined by “and” are separate entries in the source; they are usually repeats but may differ in a detail not shown here. Equal entries are not always repeated. In all, about 5,500 compounds went through this assay and about 2,000 (36%) were called active. Inconclusive results (about 18%) are left out. No stated cut-off is given here; in the data, active means normalized growth mostly below about 0.91 (no sharp cut-off); inconclusive means no clear call, values can overlap the other calls; inactive means mostly above about 0.92. This is one part of the list.

Test: chemical genetic growth profiling, strain panel (AID 1159580);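 further: tested at 20 µM; growth read once vehicle control cultures reached saturation at 30 °C; 1 = growth at the plate median or of vehicle wells; lower values mean less growth of the strain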
Conditions: S. cerevisiae deletion strains, growth OD

Measured: normalized growth

NCC(=O)c1ccccc1
inactive: locus YAL013W, strain DEP1, active compounds read low 1.02 | locus YAL021C, strain ccr4, active compounds read low 1.02 | locus YAL026C, strain drs2, active compounds read low 1.01 | locus YAL030W, strain snc1, active compounds read low 1 | locus YBL061C, strain skt5, active compounds read low 0.995 | locus YBR009C, strain hhf1, active compounds read low 0.999 | locus YBR021W, strain FUR4, active compounds read low 1.02 | locus YBR023C, strain chs3, active compounds read low 1 | locus YBR171W, strain sec66, active compounds read low 1 | locus YBR229C, strain ROT2, active compounds read low 1.01 | locus YBR231C, strain swc5, active compounds read low 0.998 | locus YBR279W, strain paf1, active compounds read low 1.01 | locus YCL011C, strain gbp2, active compounds read low 1.01 | locus YCL016C, strain dcc1, active compounds read low 1 | locus YCL029C, strain bik1, active compounds read low 0.998 | locus YCL061C, strain MRC1, active compounds read low 0.996 | locus YCL069W, strain vba3, active compounds read low 0.997 | locus YCR088W, strain abp1, active compounds read low 1 | locus YDL005C, strain med2, active compounds read low 0.984 | locus YDL035C, strain GPR1, active compounds read low 1.02 | locus YDL040C, strain nat1, active compounds read low 1 | locus YDL074C, strain BRE1, active compounds read low 1.06 | locus YDL101C, strain DUN1, active compounds read low 1.02 | locus YDL134C, strain PPH21, active compounds read low 1.02 | locus YDL185W, strain tfp1, active compounds read low 0.996 | locus YDL192W, strain arf1, active compounds read low 0.997 | locus YDR001C, strain nth1, active compounds read low 1.01 | locus YDR069C, strain doa4, active compounds read low 1.02 | locus YDR101C, strain arx1, active compounds read low 0.983 | locus YDR137W, strain rgp1, active compounds read low 1.01 | locus YDR150W, strain NUM1, active compounds read low 1.03 | locus YDR159W, strain sac3, active compounds read low 0.993 | locus YDR162C, strain NBP2, active compounds read low 1.04 | locus YDR195W, strain ref2 0.976 | locus YDR297W, strain sur2, active compounds read low 0.989 | locus YDR318W, strain mcm21, active compounds read low 0.982 | locus YDR334W, strain swr1, active compounds read low 0.999 | locus YDR335W, strain msn5, active compounds read low 1.01 | locus YDR388W, active compounds read low 0.991 | locus YDR392W, strain spt3, active compounds read low 1.02 | locus YDR502C, strain sam2, active compounds read low 0.988 | locus YEL003W, strain gim4, active compounds read low 1 | locus YEL037C, strain rad23, active compounds read low 1 | locus YEL061C, strain CIN8 (second series), active compounds read low 1.02 | locus YEL061C, strain CIN8, active compounds read low 1.01 | locus YER015W, strain faa2, active compounds read low 1 | locus YER016W, strain bim1, active compounds read low 0.987 | locus YER110C, active compounds read low 0.996 | locus YER111C, strain swi4, active compounds read low 0.992 | locus YER155C, strain BEM2 (second series), active compounds read low 1 | locus YER155C, strain BEM2, active compounds read low 1.01 | locus YER167W, strain BCK2, active compounds read low 1.02 | locus YFR010W, strain ubp6, active compounds read low 0.999 | locus YGL078C, strain dbp3, active compounds read low 0.994 | locus YGL086W, strain mad1, active compounds read low 1 | locus YGL167C, strain pmr1, active compounds read low 0.997 | locus YGL173C, strain kem1, active compounds read low 0.998 | locus YGL227W, strain vid30, active compounds read low 1.01 | locus YGL240W, strain doc1, active compounds read low 1.02 | locus YGL248W, strain PDE1, active compounds read low 1.02 | locus YGL253W, strain hxk2, active compounds read low 1.02 | locus YGR078C, strain PAC10, active compounds read low 1.02 | locus YGR135W, strain pre9, active compounds read low 0.994 | locus YGR229C, strain SMI1, active compounds read low 1.03 | locus YGR252W, strain gcn5, active compounds read low 0.964 | locus YHR013C, strain ard1, active compounds read low 0.979 | locus YHR027C, strain rpn1, active compounds read low 1.02 | locus YHR030C, strain SLT2, active compounds read low 1.01 and 1.02 | locus YHR079C, strain IRE1 (second series), active compounds read low 0.996 | locus YHR079C, strain IRE1, active compounds read low 1.03 | locus YHR094C, strain hxt1, active compounds read low 0.988 | locus YHR129C, strain ARP1, active compounds read low 1.01 | locus YHR142W, strain chs7, active compounds read low 1.01 | locus YHR200W, strain rpn10, active compounds read low 0.988 | locus YIL066C, strain RNR3, active compounds read low 1.02 | locus YIL073C, strain SPO22, active compounds read low 0.951 | locus YIL125W, strain kgd1, active compounds read low 1 | locus YIR030C, strain dcg1, active compounds read low 0.992 | locus YJL092W, strain hpr5, active compounds read low 1 | locus YJL095W, strain BCK1 (second series), active compounds read low 0.999 | locus YJL095W, strain BCK1, active compounds read low 1.05 and 1.03 | locus YJL115W, strain asf1, active compounds read low 1 | locus YJL129C, strain trk1, active compounds read low 1 | locus YJL134W, strain LCB3, active compounds read low 1.01 | locus YJL154C, strain vps35, active compounds read low 1 | locus YJL164C, strain tpk1, active compounds read low 0.996 | locus YJL166W, strain qcr8, active compounds read low 1.02 | locus YJL168C, strain set2, active compounds read low 0.994 | locus YJL187C, strain SWE1 (second series), active compounds read low 1.02 | locus YJR043C, strain POL32, active compounds read low 1 | locus YJR066W, strain TOR1, active compounds read low 0.997
